SARS PLP yeast – inhibitors of SARS-CoV papain-like protease in yeast; Potency, µM (top dose mostly 32.9 µM), actives largely listed as activators; AID 485353; 330,000 compounds, 0.19% hits; S. cerevisiae expressing SARS-CoV PLpro, growth rescue; calls by dose curve; also: nearly all actives have a fitted effect of over 55% in size
Shiga toxin inh – blocks Shiga toxin action in Vero cells | 290,000 compounds, 9.2% hits | Vero cells, Shiga toxin protein synthesis inhibition reporter | AID 2315 | inhibition, % at 38.7 µM; in the data active = inhibition mostly above about 28%, no sharp cut-off; inactive = mostly below about 43%
CHX counter – counter-screen hit for Shiga toxin inhibitors, cycloheximide. 300,000 compounds, 12% hits. AID 2314. cell reporter, cycloheximide protein synthesis inhibition counterscreen. max response, %; in the data active = max response mostly above about 13%, no sharp cut-off; inactive = mostly below about 14%; also: read at 38.3 µM for the half of the compounds with a filed dose
Pf growth 96h – P. falciparum growth inhibition at 96 hour, primary screen for plastid delayed-death inhibitors; P. falciparum luciferase reporter growth, 96 h; Potency, µM (top dose mostly 28.7 µM), actives largely listed as inhibitors; 320,000 compounds, 6.9% hits; AID 504834
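Cell-based qHTS: luciferase-tagged P. falciparum in erythrocytes (2% hematocrit, 0.05% parasitemia final) incubated with compounds for 96 hours, 37 C, 5% CO2; luciferase detection reagent then added and luminescence measured.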
NS1 function inh – inhibitors of influenza NS1 protein function. Potency, µM (highest dose often 46.1 µM). 270,000 compounds, 0.4% hits; calls by dose curve; also: actives are rising curves; nearly all actives have a fitted effect of over 50% in size
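A cell-based growth assay was used: compounds that relieve NS1-induced slow growth of budding yeast raise OD600. Assay medium was yeast nitrogen base with ammonium sulphate and -URA supplement, pH 6.0, with 2% galactose.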
Pf growth 48h – inhibits P. falciparum growth in the first generation, 48 h; AID 504832; Potency, µM (titrated, usually from 28.7 µM), hits mostly inhibitors; P. falciparum luciferase growth in erythrocytes, 48 h; 310,000 compounds, 5.9% hits
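Luciferase-expressing parasites in RBCs, 2% Hct / 0.1% parasitemia final; RPMI 1640 + 0.5% Albumax; 37 C, 5% CO2, one generation; luminescence read-out, lower signal = inhibition.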
Numbers stand for hits; i = inactive; ? = inconclusive; nt = no result shown; [ ] = dose if it differs, or a comment. The list is not random: actives were taken first. Their share in the collection is about 21%. Unless noted, calls follow the shape of the dose curve; as a rule, active = well fitted inhibition curve with a large enough effect; inconclusive = small, poorly fitted or top-dose-only effect, or another doubt; inactive = no such curve, though single readings can be large or run the other way.

SMILES | SARS PLP yeast | Shiga toxin inh | CHX counter | Pf growth 96h | NS1 function inh | Pf growth 48h
COc1ccccc1N(CC(=O)NC1CCCCC1)C(=O)CCC(=O)Nc1nccs1 | i | i | i | ? | i | ?
Fc1cccc(-c2cc3nc4c(c(NCc5ccco5)n3n2)CCCC4)c1 | i | 87 | 39 | i | i | i
CCOc1ccc(C(=O)OCC(=O)N(Cc2ccccc2)Cc2ccccc2)cc1OC | i | nt | nt | ? | nt | 12µM
CC(=O)Nc1c2c(nn1-c1ccc(C)cc1C)CSC2 | i | i | i | 10.4µM | i | ?
Cc1ccc(S(=O)(=O)N2CCC(C(=O)OCC(=O)NC3(C#N)CCCCC3)CC2)cc1C | i | nt | nt | i | nt | ?
O=C(Nc1ccc(Cl)cc1)OCc1ccccn1 | i | 78 | 29 | i | i | i
Cc1noc(C)c1CSc1nc2ccccc2c(=O)n1-c1ccc(Cl)cc1 | i | i | i | ? | i | nt
CCCNC(=O)C(Cc1ccc(I)cc1)NC(=O)C1CC1 (stereo not drawn) | i | nt | nt | i | nt | i
O=C1NCCC/C1=N\Nc1ccc(Br)cc1 | i | i | 8.2 | i | i | i
CCCCn1nc2cc(C(=O)NC3CCc4ccccc43)ccc2c1OCC (stereo not drawn) | i | i | i | 8.28µM | i | ?
O=S(=O)(NC1CCCCC1N1CCN(c2ccc(F)cc2)CC1)c1ccccc1 (stereo not drawn) | i | i | i | i | i | ?
COc1ccc(S(=O)(=O)N2CCOC23CCN(S(=O)(=O)c2cccs2)CC3)cc1 | i | nt | nt | ? | nt | ?
O=C1NC2(C=Cc3c(ccc4ccccc34)O2)Oc2ccccc21 (stereo not drawn) | i | 84 | 31 | i | i | i
COC(=O)/C(=C\C(=O)c1ccccc1)Nc1cccc(C(F)(F)F)c1 | i | 98 | 44 | i | i | i
CC(=O)c1cccc(OCC(=O)Nc2cc(Cl)ccc2-n2cncn2)c1 | i | nt | nt | i | nt | i
O=[n+]1c2c(n([O-])c3cc(F)c(N4CCCC4)cc31)CCCC2 | i | 60.6 | 30.3 | ? | i | i
CCCCn1c(=O)n(CC(=O)NCc2ccc(C)cc2)c(=O)c2c1nc(CO)n2CCC | i | i | i | 4.1µM | i | ?
NC(N)=NCCCCN=C(N)N | nt | nt | nt | nt | i | nt
COc1ccc(C(=O)Cn2cc[n+](C)c2)cc1 | i | i | i | i | i | 12µM
CCOC(=O)C[n+]1c(C)csc1C | i | i | i | i | i | i
CN(C(=O)c1ccccc1)c1nc2ccccc2s1 | i | 74 | 46 | i | i | i
COc1ccc(CS(=O)c2nc(C)cc(C)c2S(C)(=O)=O)cc1 (stereo not drawn) | i | i | i | i | nt | 11.7µM
c1ccc(-c2nc(CSc3nnc(-c4cccs4)o3)cs2)cc1 | i | i | i | ? | i | i
Cc1ccccc1NC(=O)c1ccc(Cl)c(NC(=O)c2cccnc2)c1 | i | i | i | i | i | i
O=C1CN(C(=O)/C=C/c2ccccc2F)c2ccccc2N1 | i | 75 | 27 | i | i | i
SMILES | SARS PLP yeast | Shiga toxin inh | CHX counter | Pf growth 96h | NS1 function inh | Pf growth 48h
CC(C)CC1(C(=O)NCCc2c[nH]c3ccccc23)C=CCN1C(=O)c1ccccc1 (stereo not drawn) | i | i | i | 10.4µM | i | ?
O=C(c1cnn(-c2ccccc2)c1)c1ccc2ccccc2c1O | i | i | 15.2 | i | i | i
CCc1nc2cc(Cl)c(Cl)cc2[nH]1 | i | i | 11 | i | i | i
O=C(CN1CCN(S(=O)(=O)c2ccc(Br)cc2)CC1)N/N=C/c1ccco1 | i | i | i | i | i | i
Cc1ccccc1OCCN1C(=O)NC2(CCc3ccccc32)C1=O (stereo not drawn) | i | i | i | i | i | i
CNS(=O)(=O)c1ccc(Cl)nc1 | i | i | i | i | i | i
N#Cc1c(-c2ccccc2)nc2n(-c3ccccc3)nc(C(=O)Nc3ccccc3)n2c1=O | i | i | i | 0.74µM | i | nt
Cc1cc(C)n(C(=O)CNC(=O)c2cccc(Cl)c2)n1 | i | i | i | i | i | i
Cc1ccnc(NC(=O)c2ccc3c(c2)OCO3)c1 | i | 66 | 25 | i | i | i
COc1cc(/C=N/n2c(C)n[nH]c2=S)ccc1OCc1ccc(F)cc1 | i | 65 | 48 | i | i | ?
c1ccc2nc(-c3nccs3)ccc2c1 | i | 96 | 28 | i | i | i
COC(=O)CSc1nsc(SCC(=O)OC)c1C#N | i | i | i | i[5.75 µM] | i | i
CC1(C)CC1C(=O)N/C(=C/CCCCSCC(N)C(=O)O)C(=O)O (stereo not drawn) | nt | i | i | i | nt | i
COc1ccc2c(c1)c(CC(=O)Nc1cccc(S(N)(=O)=O)c1)c(C)n2C(=O)c1ccc(Cl)cc1 | i | i | i | ? | i | ?
COc1ccc(-c2nc3cc([N+](=O)[O-])ccc3o2)cc1 | i | 99.3 | 40.4 | i | i | i
CC(C)c1ccc(C(=O)NCc2ccc(Cl)cc2)cc1 | i | 141 | 74 | i | i | i
O=c1c(C=NCc2cccs2)c(O)n(C2CCCCC2)c(=O)n1C1CCCCC1 | i | i | i | ? | i | nt
N#C/C(=N/Nc1ccc([N+](=O)[O-])cc1)C(=N)N1CCCCC1 | i | 104.5 | 31.2 | ? | nt | i
COc1ccc(C(=O)Nc2nc3cc4c(cc3s2)OCO4)c(OC)c1 | i | 65.7 | 38.0 | i | ? | i
Clc1ccc(-c2cn3nc4c(nc3n2)CCCC4)cc1 | i | 88 | 37 | nt | i | i
Cc1ccc(-n2c(SCC(=O)NCc3ccco3)nc3sc4c(c3c2=O)CC(C)(C)SC4)cc1 | i | i | i | ? | i | i
COc1ccc(S(=O)(=O)Nc2c(C)nn(C)c2C)cc1Br | i | nt | nt | nt | nt | nt
Cc1ccc(NC(=O)c2cccs2)cc1NC(=O)c1ccco1 | i | i | i | i | i | i
C[C@@H](Oc1ccccc1)c1nnn(Cc2ccccc2)c1-c1c([C@@H](C)Oc2ccccc2)nnn1Cc1ccccc1 | i | i | i | 6.6µM | i | ?
Nc1ccc(Nc2nc(-c3ccncc3)cs2)cc1 | i | i | 34 | nt | i | i
SMILES | SARS PLP yeast | Shiga toxin inh | CHX counter | Pf growth 96h | NS1 function inh | Pf growth 48h
O=C(c1c(Cl)cccc1Cl)N1CCN(c2ncccn2)CC1 | i | i | i | i | i | nt
CC(=O)CC(c1ccccc1)S(=O)(=O)c1ccc(C)cc1 (stereo not drawn) | i | i | i | i | i | ?
CC(=O)c1c(C)[nH]c(C(=O)CN2C(=O)NC(C)(c3ccc(C)cc3)C2=O)c1C (stereo not drawn) | i | i | i | i | nt | i
COc1ccc(CNC(=O)CCNC(=O)c2ccc(C(C)(C)C)cc2)cc1OC | i | nt | nt | ? | nt | i
Cc1cc(C)c2cc(C(O)c3nnnn3Cc3ccccc3)c(=O)[nH]c2c1 (stereo not drawn) | i | i | i | i | i | ?
COc1ccc(C[C@@H]2CN3C(=NC[C@@H]3C)N2C[C@H](C)NC(=O)c2ccc(C)c(Br)c2)cc1 | i | i | i | 2.6µM | i | 8.3µM
CC(=O)c1cc(CN2CCN(Cc3ccccc3)C(CCO)C2)cs1 (stereo not drawn) | i | i | i | ? | i | i
Cc1ccc(C(=O)Nc2ccc3c(c2)OCCO3)c(C)c1 | i | i | i | i | i | i
O=C(CSc1nnc2ccc(-c3ccncc3)nn12)Nc1ccc(F)cc1 | i | nt | nt | ? | nt | 11.7µM
COCCn1ccc2c(OCC(=O)Nc3cc(OC)ccc3OC)cccc2c1=O | i | nt | nt | ? | nt | 11.7µM
CSc1nc(-c2ccc(Cl)cc2)nn1S(=O)(=O)c1ccc(Cl)cc1 | i | i | i | i | i | i
